From PubChem BioAssay (EPA / NIEHS)
Active and inactive are the calls of the source. The calls were made as follows: active = hit-call score of the fitted dose curve at least 0.9, where 1 is the maximum; inactive = score below 0.9.

Legend:
[1] = BSK_hDFCGF_SRB: Viability Assessment in the BioMAP Diversity Plus: hDFCGF Assay (AID 2283061); details: primary human foreskin fibroblasts;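 also: cells exposed to compound for 24 h before the read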
How it was run: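 Human foreskin primary fibroblasts were treated with compound and assessed 24 h after dosing. Total protein was measured by sulforhodamine B staining (0.1% SRB after 10% TCA fixation, 560 nm read) as a cytotoxicity marker, with bidirectional fitting against DMSO baseline.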

[2] = read-out: Monokine induced gamma interferon (MIG), CXCL9 (gene 4283); assay: BSK_hDFCGF_MIG: BioMAP Diversity Plus: hDFCGF Assay for Monokine induced gamma interferon (MIG) Biomarker Activity (AID 2283063); details: primary human foreskin fibroblasts; actives raise or lower the signal
How it was run: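 ELISA read-out of MIG from primary human dermal fibroblasts 24 h post-dosing. Gain or loss of signal fitted bidirectionally, DMSO as baseline.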

[3] = read-out: Matrix Metallopeptidase 1 (MMP1), MMP1 (gene 4312); assay: BSK_hDFCGF_MMP1: BioMAP Diversity Plus: hDFCGF Assay for Matrix Metallopeptidase 1 (MMP1) Biomarker Activity (AID 2283064); details: primary human foreskin fibroblasts; actives raise or lower the signal
How it was run: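 MMP1 levels quantified by ELISA 24 h after dosing human dermal fibroblast cultures, with parallel SRB total-protein staining for overt cytotoxicity. Data fitted in both directions against DMSO baseline.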

[4] = read-out: Vascular cell adhesion molecule 1 (VCAM1), VCAM1 (gene 7412); assay: BSK_hDFCGF_VCAM1: BioMAP Diversity Plus: hDFCGF Assay for Vascular cell adhesion molecule 1 (VCAM1) Biomarker Activity (AID 2283065); details: primary human foreskin fibroblasts; actives raise or lower the signal
How it was run: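 Primary human foreskin fibroblasts (hDFCGF system) were dosed with chemical and VCAM-1 was measured by ELISA 24 h later. Bidirectional curve fitting used DMSO as negative control and activity baseline.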

[5] = read-out: Plasminogen activator inhibitor-1 (PAI1), SERPINE1 (gene 5054); assay: BSK_hDFCGF_PAI1: BioMAP Diversity Plus: hDFCGF Assay for Plasminogen activator inhibitor-1 (PAI1) Biomarker Activity (AID 2283066); details: primary human foreskin fibroblasts; actives raise or lower the signal
How it was run: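 ELISA readout of PAI-1 from primary human skin fibroblast cultures, 24 h after compound addition. Gain or loss of signal was fitted bidirectionally against DMSO baseline.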

[6] = read-out: Intercellular Adhesion Molecule 1 (ICAM1), ICAM1 (gene 3383); assay: BSK_KF3CT_ICAM1: BioMAP Diversity Plus: KF3CT Assay for Intercellular Adhesion Molecule 1 (ICAM1) Biomarker Activity (AID 2283067); details: primary human keratinocytes with fibroblasts; actives raise or lower the signal
How it was run: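 Human keratinocyte plus foreskin fibroblast primary co-culture was exposed to chemical for 24 h. ICAM-1 was then quantified by ELISA, and the data were fit bidirectionally against DMSO as the negative control and baseline.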

[7] = read-out: Interferon-gamma inducible Protein 10 (IP10), CXCL10 (gene 3627); assay: BSK_KF3CT_IP10: BioMAP Diversity Plus: KF3CT Assay for Interferon-gamma inducible Protein 10 (IP10) Biomarker Activity (AID 2283068); details: primary human keratinocytes with fibroblasts; actives raise or lower the signal
How it was run: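 ELISA read-out of IP-10 after 24 h chemical dosing of human skin primary co-culture (keratinocytes, foreskin fibroblasts). Gain or loss of signal relative to DMSO, bidirectional curve fit.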

[8] = BSK_KF3CT_SRB: Viability Assessment in the BioMAP Diversity Plus: KF3CT Assay (AID 2283069); details: primary human keratinocytes with fibroblasts
How it was run: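 Cytotoxicity was gauged by SRB staining (0.1% SRB, 10% TCA fixation, 560 nm) of parallel cultures at 24 h. The cells were primary human skin keratinocytes co-cultured with fibroblasts, and activity was fitted in both directions against DMSO.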

[9] = read-out: Interleukin-1 alpha (IL1a), IL1A (gene 3552); assay: BSK_KF3CT_IL1a: BioMAP Diversity Plus: KF3CT Assay for Interleukin-1 alpha (IL1a) Biomarker Activity (AID 2283070); details: primary human keratinocytes with fibroblasts; actives raise or lower the signal
How it was run: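 IL-1a was detected by ELISA 24 h after chemical treatment of a co-culture of human skin keratinocytes and foreskin fibroblasts. Gain or loss of signal was fitted against the DMSO baseline.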

[10] = read-out: TIMP metallopeptidase inhibitor 2 (TIMP2), TIMP2 (gene 7077); assay: BSK_KF3CT_TIMP2: BioMAP Diversity Plus: KF3CT Assay for TIMP metallopeptidase inhibitor 2 (TIMP2) Biomarker Activity (AID 2283071); details: primary human keratinocytes with fibroblasts; actives raise or lower the signal
How it was run: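 ELISA readout of TIMP-2 in keratinocyte plus foreskin fibroblast co-cultures (human skin primary cells), 24 h post-dose. Gain or loss of signal fitted relative to DMSO.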

[11] = read-out: Transforming growth factor beta 1 (TGFb1), TGFB1 (gene 7040); assay: BSK_KF3CT_TGFb1: BioMAP Diversity Plus: KF3CT Assay for Transforming growth factor beta 1 (TGFb1) Biomarker Activity (AID 2283072); details: primary human keratinocytes with fibroblasts; actives raise or lower the signal
How it was run: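 Read-out: ELISA for TGF-b1 in keratinocyte/foreskin fibroblast human skin co-culture, 24 h after dosing; bidirectional curve fit vs DMSO baseline; gain or loss of signal scored.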

[12] = read-out: C-C motif chemokine 2 (Homo sapiens) (UniProt P13500); assay: BSK_KF3CT_MCP1: BioMAP Diversity Plus: KF3CT Assay for Monocyte Chemoattractant Protein 1 (MCP1/CCL2) Biomarker Activity (AID 2283073); details: primary human keratinocytes with fibroblasts; actives raise or lower the signal
How it was run: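 Human keratinocyte plus foreskin fibroblast primary co-culture exposed to chemical for 24 h. MCP-1 levels measured by ELISA. Bidirectional curve fitting relative to DMSO negative control as baseline.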

[13] = read-out: Matrix Metallopeptidase 9 (MMP9), MMP9 (gene 4318); assay: BSK_KF3CT_MMP9: BioMAP Diversity Plus: KF3CT Assay for Matrix Metallopeptidase 9 (MMP9) Biomarker Activity (AID 2283074); details: primary human keratinocytes with fibroblasts; actives raise or lower the signal;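 as to AC50: MMP9 protein level quantified by ELISA in the co-culture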
How it was run: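 MMP-9 quantified by ELISA after 24 h chemical treatment of primary human skin keratinocyte/fibroblast co-cultures; gain or loss fitted against DMSO, with parallel SRB staining (0.1% SRB, 560 nm) for overt cytotoxicity.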

[14] = read-out: urokinase plasminogen activator (uPA), PLAU (gene 5328); assay: BSK_KF3CT_uPA: BioMAP Diversity Plus: KF3CT Assay for urokinase plasminogen activator (uPA) Biomarker Activity (AID 2283075); details: primary human keratinocytes with fibroblasts; actives raise or lower the signal
How it was run: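 ELISA read-out of uPA 24 h after dosing human skin keratinocytes co-cultured with foreskin fibroblasts. Signal change fitted both ways relative to DMSO; sulforhodamine B on parallel cultures marks overt cytotoxicity.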

CD40, CD40 (gene 958) = assay: BSK_LPS_CD40: BioMAP Diversity Plus: LPS Assay for CD40 Biomarker Activity (AID 2283076); details: primary human HUVEC with PBMC; actives raise or lower the signal
How it was run: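 Primary human umbilical vein endothelial cells co-cultured with peripheral blood mononuclear cells, LPS-stimulated, were dosed with chemical and read 24 h later. CD40 levels were measured by ELISA and fitted bidirectionally against DMSO as negative control and baseline.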

[15] = read-out: E-selectin (Homo sapiens) (UniProt P16581); assay: BSK_LPS_Eselectin: BioMAP Diversity Plus: LPS Assay for Eselectin Biomarker Activity (AID 2283077); details: primary human HUVEC with PBMC; actives raise or lower the signal
How it was run: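 Human umbilical vein endothelial cells co-cultured with peripheral blood mononuclear cells under LPS stimulation; E-selectin measured by ELISA 24 h after chemical dosing. Activity fitted bidirectionally against DMSO as negative control and baseline.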

[16] = read-out: Interleukin-8 (IL8), CXCL8 (gene 3576); assay: BSK_LPS_IL8: BioMAP Diversity Plus: LPS Assay for Interleukin-8 (IL8) Biomarker Activity (AID 2283078); details: primary human HUVEC with PBMC; actives raise or lower the signal
How it was run: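 Human umbilical vein endothelial cells co-cultured with PBMC were stimulated with LPS; IL-8 levels were measured by ELISA 24 h after chemical dosing. Activity was fitted bidirectionally against DMSO as negative control and baseline.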

[17] = read-out: Interleukin-1 alpha (IL1a), IL1A (gene 3552); assay: BSK_LPS_IL1a: BioMAP Diversity Plus: LPS Assay for Interleukin-1 alpha (IL1a) Biomarker Activity (AID 2283080); details: primary human HUVEC with PBMC; actives raise or lower the signal
How it was run: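 Human umbilical vein endothelial cells co-cultured with peripheral blood mononuclear cells were LPS-stimulated and exposed to test chemicals for 24 h. IL-1 alpha was quantified by ELISA, with bidirectional curve fitting against DMSO as the negative control and baseline.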

[18] = BSK_LPS_SRB: Viability Assessment in the BioMAP Diversity Plus: LPS Assay (AID 2283079); details: primary human HUVEC with PBMC;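 also: total protein by sulforhodamine B absorbance as a cytotoxicity measure; measured one day after compound addition; fitted in both directions against DMSO so loss or gain of signal counts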
How it was run: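 Human umbilical vein endothelial cells co-cultured with PBMC (LPS system) were dosed for 24 h. Total protein was stained with 0.1% sulforhodamine B after 10% TCA fixation, read at 560 nm, and fitted bidirectionally against DMSO baseline.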

[19] = read-out: TIMP metallopeptidase inhibitor 1 (TIMP1), TIMP1 (gene 7076); assay: BSK_hDFCGF_TIMP1: BioMAP Diversity Plus: hDFCGF Assay for TIMP metallopeptidase inhibitor 1 (TIMP1) Biomarker Activity (AID 2283062); details: primary human foreskin fibroblasts; actives raise or lower the signal
How it was run: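 Primary human foreskin fibroblasts in the hDFCGF system were dosed with compound for 24 h, then TIMP-1 was measured by ELISA. Activity was fitted bidirectionally relative to DMSO control; parallel SRB staining assessed cytotoxicity.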

Measured: AC50

E-selectin (Homo sapiens), sequence (P16581 whole entry, looked up): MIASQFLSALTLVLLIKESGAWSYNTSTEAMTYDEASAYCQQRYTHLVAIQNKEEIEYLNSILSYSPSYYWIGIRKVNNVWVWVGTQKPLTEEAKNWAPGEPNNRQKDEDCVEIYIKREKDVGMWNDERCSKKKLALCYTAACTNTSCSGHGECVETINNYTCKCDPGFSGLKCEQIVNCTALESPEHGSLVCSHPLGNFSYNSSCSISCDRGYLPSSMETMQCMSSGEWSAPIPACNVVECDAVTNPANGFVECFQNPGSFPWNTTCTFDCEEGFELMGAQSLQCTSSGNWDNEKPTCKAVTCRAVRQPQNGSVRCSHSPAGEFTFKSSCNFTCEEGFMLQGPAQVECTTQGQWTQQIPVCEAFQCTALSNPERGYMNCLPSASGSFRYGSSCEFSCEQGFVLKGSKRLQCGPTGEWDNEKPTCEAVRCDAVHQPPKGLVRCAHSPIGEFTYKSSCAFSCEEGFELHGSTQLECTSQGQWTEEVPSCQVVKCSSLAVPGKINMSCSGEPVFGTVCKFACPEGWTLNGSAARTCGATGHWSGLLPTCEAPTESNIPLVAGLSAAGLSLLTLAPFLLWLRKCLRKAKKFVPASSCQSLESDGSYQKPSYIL

CC(C)(O)c1cnn2c(-c3ccc(F)c(-c4c(F)cccc4C#N)c3)cnc2n1
active: [3] 6.43 µM | [7] 23.2 µM | [8] 33.2 µM | [10] 31 µM | [11] 36 µM | [13] 34.6 µM | [14] 31.9 µM | [16] 3.82 µM
not listed: [18] | [19]
inactive: all other assays above

CS(=O)(=O)NC(=O)c1cc(Oc2ccc(C(F)(F)F)cc2Cl)ccc1[N+](=O)[O-]
not listed: [19]
inactive: all other assays above

CN(C)C(=O)Nc1ccc(Cl)cc1
not listed: [10] | [13]
inactive: all other assays above

c1ccc(N=Nc2ccccc2)cc1
not listed: [10] | [13] | [18]
inactive: all other assays above
